Hits are enriched below; roughly 9.8% of the tested compounds scored in any of these assays.
HTT aggregate = mutant huntingtin aggregation inhibition | PC12 HttQ103-GFP aggregates, Acumen cytometry, 40 h | Potency, µM (top dose mostly 46.1 µM), for the others: top-dose activity change, negative = inhibition, actives largely listed as inhibitors | 220,000 tested, 1.1% active; further: potency means the concentration at half of the fitted maximal effect; on the % scale 0 is the no-effect control and ±100 the full control effect; nearly all actives have a fitted effect of over 60% in size
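Compounds (qHTS titration) were added to PC12 cells expressing an ecdysone-driven HTT exon 1 Q103–GFP fusion after induction with 100 nM tebufenozide. Aggregate formation was measured as GFP objects in cell lysates.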
JMJD2E inh = JMJD2E (human) inhibition; JMJD2E catalytic domain, FDH-coupled NADH fluorescence (FDH is formaldehyde dehydrogenase); Potency, µM (series often up to 57.1 µM), for inactives: at the highest dose activity change, negative = inhibition, hits mostly inhibitors; 230,000 tested, 1.6% active; active means well fitted inhibition curve with a large enough effect, not every such curve was filed as active; inconclusive means small, poorly fitted or top-dose-only effect, or another doubt; inactive means no such curve, though single readings can be large or run the other way;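 further: potency means the concentration at half of the fitted maximal effect; 0% = wells with enzyme and -100% = buffer wells without enzyme; nearly all actives have a fitted effect of over 50% in size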
Target sequence (B2RXH2 1-337 limits assumed): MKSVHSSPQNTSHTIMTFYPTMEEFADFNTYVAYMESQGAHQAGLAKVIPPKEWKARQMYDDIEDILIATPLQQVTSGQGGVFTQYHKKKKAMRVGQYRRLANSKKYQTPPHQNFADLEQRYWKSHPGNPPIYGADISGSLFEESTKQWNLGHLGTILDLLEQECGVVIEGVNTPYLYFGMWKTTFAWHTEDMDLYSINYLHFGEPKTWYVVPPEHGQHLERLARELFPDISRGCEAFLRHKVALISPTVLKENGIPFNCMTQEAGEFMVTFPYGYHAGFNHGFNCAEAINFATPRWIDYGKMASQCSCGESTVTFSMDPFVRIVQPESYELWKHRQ
ALDH1A1 block = ALDH1A1 (human) enzyme inhibition. P00352. Purified ALDH1A1, NADH fluorescence, propionaldehyde substrate. Potency, µM (titrated, usually from 75.3 µM), for the others: top-dose activity, negative = inhibition, usual class: inhibitors. 220,000 tested, 7.3% active; active means well fitted inhibition curve with a large enough effect, not every such curve was filed as active; inconclusive means small, poorly fitted or top-dose-only effect, or another doubt; inactive means no such curve, though single readings can be large or run the other way;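 further: potency means the concentration at half of the fitted maximal effect; plate controls were no enzyme wells and a reference inhibitor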
CBFb-RUNX1 inh = blocks binding between human CBF-beta and RUNX1; Q01196+Q13951; AlphaScreen CBFb-His/RUNX1-biotin binding, biochemical; Potency, µM (series often up to 59.8 µM), inactives show at the top dose activity, negative = inhibition, hits mostly inhibitors; 230,000 tested, under 10 active; AID 1477; further: % of control where 0% means no effect
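Compounds were screened at multiple concentrations against a preformed CBF-beta(His)/RUNX1(biotin) complex (30 nM of each) for 15 min at room temperature, followed by 90 min with nickel and streptavidin beads and AlphaScreen reading.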
HPGD block = HPGD (human) dehydrogenase inhibition; 150,000 tested, 4.3% active; AID 894; Potency, µM, without a hit: at the highest dose activity change, negative = inhibition, actives largely listed as inhibitors; P15428; purified HPGD, NADH fluorescence kinetic, PGE2 substrate; active means well fitted inhibition curve with a large enough effect, not every such curve was filed as active; inconclusive means small, poorly fitted or top-dose-only effect, or another doubt; inactive means no such curve, though single readings can be large or run the other way; further: potency means the concentration at half of the fitted maximal effect; on the % scale 0 is the no-effect control and ±100 the full control effect
Target sequence (P15428 whole entry, looked up): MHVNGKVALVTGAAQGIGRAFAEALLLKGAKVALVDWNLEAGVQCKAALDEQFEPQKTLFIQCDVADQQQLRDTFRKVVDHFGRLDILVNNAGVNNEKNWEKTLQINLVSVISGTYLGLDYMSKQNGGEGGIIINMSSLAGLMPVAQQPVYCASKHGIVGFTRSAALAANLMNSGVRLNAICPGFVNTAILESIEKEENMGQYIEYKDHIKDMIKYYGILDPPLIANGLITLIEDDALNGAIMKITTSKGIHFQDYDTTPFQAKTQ
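NADH formation kinetics: reaction with 30 uM PGE2 and 1 mM NAD+ (final), 20 nM enzyme, Tris-HCl pH 8 with Tween 20, after 15 min compound preincubation at room temperature. Fluorescence change, last versus first of five reads.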
HTT cytoprotect = Huntington cell model cytoprotection by ATP luminescence | Potency, µM (top dose mostly 56.4 µM), for the others: cytoprotection (ATP increase), usual class: activators | 230,000 tested, 0.14% active | AID 1471 | PC12 HTT-Q103 induced, cytoprotection, ATP luminescence, 40 h; further: potency means the concentration at half of the fitted maximal effect; % of control where 0% means no effect; nearly all actives have a fitted effect of over 45% in size
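Stable PC12 Q103-GFP cells in serum-supplemented, phenol red-free DMEM; induction by tebufenozide at 100 nM final; compound dose series; cell viability quantified luminescently from ATP.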
Numbers without * were called inactive; ? = inconclusive; . = not tested or not shown; ! = not active in a repeat; [ ] = another dose, or the depositor's remark. Unless noted, the call rests on the fitted dose curve; in most records, active means well fitted curve in the direction sought with a large enough effect; inconclusive means small, poorly fitted or top-dose-only effect, or another doubt; inactive means no such curve, though single readings can be large; an effect the other way counts as inactive or inconclusive.

SMILES	HTT aggregate	JMJD2E inh	ALDH1A1 block	CBFb-RUNX1 inh	HPGD block	HTT cytoprotect
C=Cc1ccccc1Cl	.	.	?	1%[21.7 µM]	-7%	-19%
CC(C)OCCCNC(=O)C(=O)N/N=C/c1ccc(OCc2ccccc2)cc1	-8%[9.22 µM]	-1%	9%	1%	.	-2%[10 µM]
CC(=O)NC(Cc1cccc(F)c1)C(=O)NC1CCN(c2nnnn2-c2ccccc2)CC1 (stereo not drawn)	13%[9.22 µM]	-12%	1.4µM*	-1%	.	23%[10 µM]
CCOC(=O)CC(NC(=O)c1cc2cccc(OC)c2oc1=O)c1cccc([N+](=O)[O-])c1 (stereo not drawn)	23%	?	22µM*	-10%	?	5%[10 µM]
COc1ccc(C(=O)c2coc3ccc(O)c(CN4CCCCC4)c23)cc1	-10%	-5%	13µM*	-6%	-17%	-11%[10 µM]
COc1ccc(-c2noc(=O)n2CC(=O)N2CCC(Cc3ccccc3)CC2)cc1	3%[9.22 µM]	16%	25µM*	7%	.	-11%[10 µM]
CNC(=O)CSc1nc2c(c(=O)n(C)c(=O)n2C)n1Cc1ccc(C)cc1	17%	9%	-4%	-2%	-16%	19%[10 µM]
O=C(CCC(=O)c1cccs1)NCc1cccnc1	12%	4%	3%	9%	.	-26%
O=C(O)CCn1c(=O)n(CCC(=O)O)c(=O)n(CCC(=O)O)c1=O	19%[9.22 µM]	-16%	7%	-22%	.	16%[10 µM]
O=C1CC(c2ccco2)CC(O)=C1C=NCC1NCCc2ccccc21 (stereo not drawn)	13%	20µM*	?	-13%	-14%	21%[10 µM]
Cc1cc(C)nc(SCC(=O)OCN2C(=O)c3ccccc3C2=O)n1	1%	-15%	10µM*	12%	-14%	-5%[10 µM]
C=C1C(C(=O)Nc2ccc(OC)cc2)C1C(=O)Nc1ccc(OC)cc1 (stereo not drawn)	-12%[9.22 µM]	3%	.	7%	.	-11%[10 µM]
CCC1(CC)Cc2ccccc2C(CC(=O)N2CCOCC2)=N1	-8%	11%	?	-3%	-5%	25%
O=C(CSCc1nc2ccccc2[nH]1)N1CCN(c2cccc(Cl)c2)CC1	25µM*	2%	-8%	-6%	-1%	-32%
CC1CCCCN1C(=O)CSc1nnc(Cc2ccccc2)n1C (stereo not drawn)	-5%	4%	1%	0%	-14%	4%[10 µM]
Cc1ccc([N+](=O)[O-])cc1S(=O)(=O)N(C)C	.	4%	32µM*!	21%	5%	-54%
COc1ccc2nc(Sc3c([N+](=O)[O-])nc(C)n3Cc3ccccc3)[nH]c2c1	.	1%	-6%	3%	2%	13µM*
Cc1ccc(-c2nnc3sc(CCc4ccccc4)nn23)cc1	-9%	3%	3.5µM*	4%	14µM*	8%
Cc1c(N=Cc2ccncc2)c(=O)n(-c2ccccc2)n1C	14%	?	?	23%	-13%	12%[10 µM]
Cc1ccccc1OCC(O)Cn1c(SC(C)C)nc2c1c(=O)[nH]c(=O)n2C (stereo not drawn)	-6%	-25%	7.1µM*	6%	14µM*	-10%
O=C(Cc1nn[nH]n1)Nc1ccc(F)cc1F	-4%[9.22 µM]	-6%	10%	10%	.	-2%[10 µM]
CC(=O)Nc1ccc(NC(=O)c2ccco2)cc1	-7%	-4%	-1%	4%	-12%	-33%
CC(C)Oc1ccc(C2C(C(=O)c3ccco3)=C(O)C(=O)N2Cc2cccnc2)cc1 (stereo not drawn)	-1%	-3%	-1%	1%	-6%	4%[0.074 µM]
COc1cc(-c2nc3n(n2)C(c2cccc(OC)c2OC)C2=C(CCCC2=O)N3)cc(OC)c1OC (stereo not drawn)	10%	-5%	2%	-3%	-16%	-27%
COc1ccccc1N=Cc1c(C)[nH]n(-c2ccc(C)cc2C)c1=O	-5%[9.22 µM]	?	?	0%	.	14%[10 µM]
SMILES	HTT aggregate	JMJD2E inh	ALDH1A1 block	CBFb-RUNX1 inh	HPGD block	HTT cytoprotect
CCCn1c(C)cc(C(=O)COc2ncnc3sccc23)c1C	-5%	2%	-2%	-10%	-15%	-48%[10 µM]
O=C(Cc1coc(-c2ccc(F)cc2)n1)NC1CCCCC1	-7%	-1%	9%	2%	18µM*	0%
O=C(NN1C(=O)/C(=C/C=C/c2ccccc2)SC1=S)c1ccncc1	-11%	-23%	4.5µM*	-11%	.	?
O=C(CCc1ccccc1)NNC(=O)c1ccco1	-8%	8%	8%	0%	28µM*	3%
O=C(Oc1ccccc1C(=O)Oc1ccccc1)c1ccco1	-5%	4%	?	2%	-4%	-9%
S=C(c1nc2ccccc2[nH]1)N1CCOCC1	-3%	-7%	13µM*	13%	?	0%[1.9 µM]
O=C(O)C1CC=CCC1C(=O)Nc1ccccc1C(=O)N1CCN(c2ccc(Cl)cc2)CC1 (stereo not drawn)	-11%[9.22 µM]	1%	8%	5%	.	13%[10 µM]
CC(=O)/C(=N/Nc1cccc(Cl)c1)Sc1nnc(C(O)c2ccccc2)n1-c1ccccc1 (stereo not drawn)	-16%	5%	12%	-7%	-13%	-5%[10 µM]
COC(=O)NC(c1ccc2c(c1)OCO2)C(C(=O)OC)C(=O)OC (stereo not drawn)	.	7%	-4%	10%	0%	27%
COc1ccc(C(=O)Nc2nc3c(s2)Cc2cc(OC)ccc2-3)cc1	-11%	-6%	22µM*	-18%	-13%	-17%
CCCCC/C=C\C/C=C\C[C@H](O)/C=C/C=C\CCCC(=O)O	.	3%	0%	-8%	-2%	10%
O=C(CNC(=S)N(Cc1ccccc1F)C1CCCCC1)NCCN1CCOCC1	1%	0%	1.9µM*	4%	.	12%
C/C(CC(=O)Nc1cccnc1)=N\NC(=O)C(C)Oc1ccc(Cl)cc1Cl (stereo not drawn)	-2%[9.22 µM]	-20%	.	1%	.	0%[10 µM]
Cc1cc(C)c(S(=O)(=O)/N=C2\C=CC(=O)C(Cl)=C2)c(C)c1	4%[1.84 µM]	-28%	?	-9%	20µM*	-11%
CCN1CCN(C(=S)c2ccc(O)cc2)CC1	11%[9.22 µM]	-17%	?	-1%	.	13%[10 µM]
